Bioassay records as filed in PubChem BioAssay.
Sm TGR inh – qHTS Assay for the Inhibitors of Schistosoma Mansoni Peroxiredoxins. purified TGR, DTNB reduction, TNB absorbance 405 nm. AID 485364, 2010. 360,000 compounds, 3% hits. Schistosoma mansoni thioredoxin glutathione reductase (TGR), Q962Y6. Potency, µM (series often up to 114 µM), for the others: top-dose activity change, negative = inhibition, usual class: inhibitors; further: nearly all actives have a fitted effect of over 60% in size
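TGR 20 nM + NADPH 100 uM (dispensed conc.), cpd preinc 15 min RT; start with NADPH (500 uM addition) then DTNB (15 mM addition). Kinetic TNB absorbance, 405 nm filter. Four-parameter Hill fit across titration.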
Lassa entry inh – qHTS for Inhibitors of binding or entry into cells for Lassa Virus; Lassa virus pseudotype entry inhibition, cell reporter; Potency, µM (titrated, usually from 37.9 µM), for inactives: top-dose activity change, negative = inhibition, most hits filed as inhibitors; 300,000 compounds, 1.2% hits; calls by dose curve; tested in HEK293 cells; further: nearly all actives have a fitted effect of over 50% in size
RE007 growth inh – qHTS Assay for Inhibitors of the HIV-1 protein Vpr; S. pombe RE007 Vpr strain, BacTiter-Glo ATP luminescence, 24 h; Potency, µM (highest dose often 92.2 µM), without a hit: at the highest dose activity change, negative = less growth, usual class: inhibitors; 360,000 compounds, 0.21% hits; AID 651644, 2012; active means well fitted falling curve with a large enough effect; inconclusive means small, poorly fitted or top-dose-only effect; inactive means no such curve, though single readings can be large or run the other way; further: nearly all actives have a fitted effect of over 50% in size
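Fission yeast strain RE007, carrying one chromosomally integrated HIV-1 vpr copy, was seeded at OD 0.01 in PMG+AL medium with 23 nL pinned compound. After 24 h at 30 °C and 99% humidity, viability was read by BacTiter-Glo luminescence.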
Marburg entry inh – qHTS for inhibitors of binding or entry into cells for Marburg Virus | Marburg virus pseudotyped entry inhibition, cell reporter | Potency, µM (series often up to 37.8 µM), for the others: at the highest dose activity change, negative = inhibition, most hits filed as inhibitors | 300,000 compounds, 1.8% hits | AID 540276, 2011; calls by dose curve; tested in HEK293 cells
HCV inh – qHTS Assay for Inhibitors of Hepatitis C Virus (HCV) | Potency, µM (highest dose often 41.8 µM), without a hit: top-dose activity change, negative = inhibition, most hits filed as inhibitors | 340,000 compounds, 3.4% hits | Huh7.5.1 HCVcc-Cre infection, luciferase reporter, 44 h | AID 651820, 2012
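Infectious HCVcc-Cre (~0.5 moi) was added to cells just after compound, with cells seeded 4 h earlier at 1,000 per well. Luciferase activity after 44 h culture reported infection; substrate was incubated 15 min at room temperature before reading.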
FMDV antiviral – High Throughput Screening for Foot and Mouth Disease Virus Antivirals; 410,000 compounds, 1.2% hits; FMDV antiviral cell-based qHTS; Potency, µM (titrated, usually from 57.9 µM), inactives show top-dose activity change, negative = inhibition, hits mostly inhibitors; calls by dose curve; tested in HEK293T cells; further: read-out not given here; nearly all actives have a fitted effect of over 45% in size
The depositor's hits bear a star; ? = inconclusive; nt = not tested or not shown; [ ] = another dose, or the depositor's remark. The list is not random: actives were taken first. Their share in the collection is about 7.2%. Unless noted, the call rests on the fitted dose curve; in most records, active means well fitted curve in the direction sought with a large enough effect; inconclusive means small, poorly fitted or top-dose-only effect, or another doubt; inactive means no such curve, though single readings can be large; an effect the other way counts as inactive or inconclusive. On the % scale 0 is the no-effect control and ±100 the full control effect; potency means the concentration at half of the fitted maximal effect.

SMILES	Sm TGR inh	Lassa entry inh	RE007 growth inh	Marburg entry inh	HCV inh	FMDV antiviral
Cc1cccc(-n2c(/C=C/c3ccc([N+](=O)[O-])o3)nc3ccccc3c2=O)c1	?	?	5%	?	10µM*	?
COc1ccc(C2C=C(c3ccccc3)Nc3ncnn32)cc1 (centres undefined)	32µM*	-18%	-2%	-4%	2%	4%
Cc1ccc(C(=O)N2CCN(c3ccc(NC(=O)c4ccc(Br)o4)cc3)CC2)cc1	9%	?	12%	?	10µM*	?
COc1cccc(N=Cc2nc(-c3ccccc3)oc2OC(C)=O)c1	10µM*	-2%	3%	4%[46.1 µM]	12%	-8%
CN(N=O)C(=O)N[C@H]1C(O)OC(CO)[C@@H](O)[C@H]1O (some centres undefined)	nt	nt	nt	nt	nt	-2%
CCC(C)NC(=O)c1ccc2c(c1)S(=O)(=O)c1ccccc1C2=O (centres undefined)	18µM*	-2%	-8%	-14%	-30%	-2%
O=C(Nc1ccc(Cl)c(C(F)(F)F)c1)c1ccncc1	-9%	?	42%	?	-22%	-12%
Cc1cccc(NS(=O)(=O)c2ccc(Cl)c(C(=O)Nc3ccccc3C)c2)c1	9%	-17%[46.1 µM]	nt	nt	nt	-16%
CCCCCCCCCCC(C)(C)C(=O)Nc1c(OC)cc(OC)cc1OC	nt	?	nt	-11%	nt	-10%
CCc1ccc(C2=C(C)C(N3CCC(C(=O)NCc4ccccc4)CC3)=NS2(=O)=O)cc1	-4%	16%[46.1 µM]	nt	nt	nt	-16%
Nc1ccc2c(c1)OC1(CCCCC1)O2	14µM*	11%	-4%	17%[46.1 µM]	4%	20%
COc1cccc(C(=O)N2c3cc(C)ccc3C(C)(c3ccccc3)CC2(C)C)c1 (centres undefined)	-3%	?	nt	nt	nt	?
COC(=O)CNC(=O)/C=C/c1cc(Br)ccc1OC	-1%	-17%[46.1 µM]	5%	?	?	-14%
O=C(/C=C/c1ccc(Cl)cc1)N(Cc1ccccc1)C1CCS(=O)(=O)C1 (centres undefined)	-11%	-6%	24%	?	-2%	-22%
CCN(Cc1cc(=O)oc2cc(C)ccc12)c1ccccc1	0%	nt	15%	nt	22µM*	?
CC(=O)n1cc(C(C[N+](=O)[O-])SCCN)c2ccccc21 (centres undefined)	8.9µM*	?	?	21µM*	?	?
CC(=O)N1CCC2(CC1)C(C#N)=C(N)Oc1n[nH]c(C(F)(F)F)c12	28µM*	5%	0%	22%	31%	-24%
CCOC(=O)c1c(NC(=O)CSc2ncn[nH]2)sc(C(C)=O)c1C	?	nt	0%	nt	?	?
COc1ccc(N/C=C/C(=O)c2sc(-c3ccccc3)nc2C)cc1	10%	?	1%	?	10µM*	-31%
COc1ccccc1S(=O)Cc1ccc(C(=O)NCCc2ccc(Cl)cc2)o1 (centres undefined)	40µM*	nt	-6%	nt	?	?
COc1cccc2oc3cc(C#CC4(O)CCCCC4)ccc3c(=O)c12	-28%	nt	0%	nt	?	-27%
Cn1c(SCC(=O)Nc2ccccc2)nc2ccccc2c1=O	1%	?	79%	4µM*	?	-27%
Cc1ccc2c(CN3CCCCC3C)cc(=O)oc2c1 (centres undefined)	2%	nt	18%	nt	-2%	15%
COc1ccc(CCN2C(=O)c3[nH]nc(-c4ccccc4O)c3C2c2ccc(OC)c(OC)c2)cc1 (centres undefined)	5%	?	nt	?	nt	-9%
COCCCNC(=O)/C(C#N)=C/c1c(N2CCN(c3cccc(Cl)c3)CC2)nc2c(C)cccn2c1=O	5%	?	-13%	?	?	-21%
C#CCn1c(=NC(=O)c2ccc(S(=O)(=O)N3CCc4ccccc4C3)cc2)sc2cc(S(N)(=O)=O)ccc21	0%	9.2µM*	21%	14µM*	-20%	-19%
Cc1ccc(-c2c(CN3CCN(c4cccc(C(F)(F)F)c4)CC3)csc2C)cc1	6%	7%[46.1 µM]	nt	nt	nt	-17%
CN(C)c1ccc(CC(=O)N2CCCCC2c2cc(C(=O)Nc3ccccc3Cl)no2)cc1 (centres undefined)	nt	nt	-2%	nt	nt	35µM*
